From PubChem BioAssay
This is a sample that favours compounds with a hit; in the whole collection about 4.1% have one here.
GRIN3A LBD mod: binders of NR3A ligand-binding domain, primary screen, biophysical, differential scanning fluorimetry, uHTS; Glutamate receptor ionotropic, NMDA 3A (GRIN3A) ligand-binding domain; NR3A LBD differential scanning fluorimetry, Tm shift; 0% = protein alone, 100% = glycine-bound protein; Tm shift relative to glycine control, % at 25 µM; 2.5% of 340,000 active; AID 1259313, 2017;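 active means melting temperature shift of at least 10% of the positive control shift, at one fixed dose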
MPTP inh: mitochondrial permeability transition pore inhibitors, primary screen, biochemical, isolated mouse mitochondria, absorbance. Ca2+ swelling absorbance, 30 min. inhibition, % at 10 µM. 1.4% of 360,000 active;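 active means inhibition of 50% or more, scaled per plate between neutral and stimulator controls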;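 further: 0% = DMSO wells given calcium and 100% = 1 mM EGTA wells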
pCIP destab: p/CIP-EGFP fusion destabilizers, primary screen, fluorescence, F442A cells. Q05BA5. 16 h. decrease of EGFP signal, % at 10 µM. 0.01% of 290,000 active;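 active means EGFP signal decrease of at least 30% at 10 µM or well 3 SD below plate mean, unless failing retest; inactive means the rest, including hits failing retest or dose response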
MIN6 prolif: inducers of MIN6 beta-cell proliferation, primary screen, ATP luminescence, uHTS | MIN6 cells proliferation, ATPlite luminescence, 48 h; cells starved in 0.2% serum; 100% = growth in 10% serum | proliferation, % at 10 µM | 0.29% of 330,000 active;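 active means compounds whose signal lies at least 3.5 SD above the mean of all wells on their plate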;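 further: 0% = DMSO-treated cells in low-serum medium and 100% = 10% serum control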
FAS-TE inh: FAS thioesterase domain inhibitors, primary screen, biochemical, fluorescence intensity, uHTS. recombinant FAS-TE, OMFH fluorogenic substrate, fluorescence endpoint. 0.67% of 360,000 active. Fatty acid synthase (Homo sapiens), P49327. inhibition, % at 15 µM;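 active means compounds whose normalised, plate-corrected inhibition of enzyme fluorescence in the single-dose primary screen is 50% or more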;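 further: 0% = DMSO with enzyme and 100% = substrate without enzyme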
Target sequence (P49327 whole entry, looked up, the tested form may be a part): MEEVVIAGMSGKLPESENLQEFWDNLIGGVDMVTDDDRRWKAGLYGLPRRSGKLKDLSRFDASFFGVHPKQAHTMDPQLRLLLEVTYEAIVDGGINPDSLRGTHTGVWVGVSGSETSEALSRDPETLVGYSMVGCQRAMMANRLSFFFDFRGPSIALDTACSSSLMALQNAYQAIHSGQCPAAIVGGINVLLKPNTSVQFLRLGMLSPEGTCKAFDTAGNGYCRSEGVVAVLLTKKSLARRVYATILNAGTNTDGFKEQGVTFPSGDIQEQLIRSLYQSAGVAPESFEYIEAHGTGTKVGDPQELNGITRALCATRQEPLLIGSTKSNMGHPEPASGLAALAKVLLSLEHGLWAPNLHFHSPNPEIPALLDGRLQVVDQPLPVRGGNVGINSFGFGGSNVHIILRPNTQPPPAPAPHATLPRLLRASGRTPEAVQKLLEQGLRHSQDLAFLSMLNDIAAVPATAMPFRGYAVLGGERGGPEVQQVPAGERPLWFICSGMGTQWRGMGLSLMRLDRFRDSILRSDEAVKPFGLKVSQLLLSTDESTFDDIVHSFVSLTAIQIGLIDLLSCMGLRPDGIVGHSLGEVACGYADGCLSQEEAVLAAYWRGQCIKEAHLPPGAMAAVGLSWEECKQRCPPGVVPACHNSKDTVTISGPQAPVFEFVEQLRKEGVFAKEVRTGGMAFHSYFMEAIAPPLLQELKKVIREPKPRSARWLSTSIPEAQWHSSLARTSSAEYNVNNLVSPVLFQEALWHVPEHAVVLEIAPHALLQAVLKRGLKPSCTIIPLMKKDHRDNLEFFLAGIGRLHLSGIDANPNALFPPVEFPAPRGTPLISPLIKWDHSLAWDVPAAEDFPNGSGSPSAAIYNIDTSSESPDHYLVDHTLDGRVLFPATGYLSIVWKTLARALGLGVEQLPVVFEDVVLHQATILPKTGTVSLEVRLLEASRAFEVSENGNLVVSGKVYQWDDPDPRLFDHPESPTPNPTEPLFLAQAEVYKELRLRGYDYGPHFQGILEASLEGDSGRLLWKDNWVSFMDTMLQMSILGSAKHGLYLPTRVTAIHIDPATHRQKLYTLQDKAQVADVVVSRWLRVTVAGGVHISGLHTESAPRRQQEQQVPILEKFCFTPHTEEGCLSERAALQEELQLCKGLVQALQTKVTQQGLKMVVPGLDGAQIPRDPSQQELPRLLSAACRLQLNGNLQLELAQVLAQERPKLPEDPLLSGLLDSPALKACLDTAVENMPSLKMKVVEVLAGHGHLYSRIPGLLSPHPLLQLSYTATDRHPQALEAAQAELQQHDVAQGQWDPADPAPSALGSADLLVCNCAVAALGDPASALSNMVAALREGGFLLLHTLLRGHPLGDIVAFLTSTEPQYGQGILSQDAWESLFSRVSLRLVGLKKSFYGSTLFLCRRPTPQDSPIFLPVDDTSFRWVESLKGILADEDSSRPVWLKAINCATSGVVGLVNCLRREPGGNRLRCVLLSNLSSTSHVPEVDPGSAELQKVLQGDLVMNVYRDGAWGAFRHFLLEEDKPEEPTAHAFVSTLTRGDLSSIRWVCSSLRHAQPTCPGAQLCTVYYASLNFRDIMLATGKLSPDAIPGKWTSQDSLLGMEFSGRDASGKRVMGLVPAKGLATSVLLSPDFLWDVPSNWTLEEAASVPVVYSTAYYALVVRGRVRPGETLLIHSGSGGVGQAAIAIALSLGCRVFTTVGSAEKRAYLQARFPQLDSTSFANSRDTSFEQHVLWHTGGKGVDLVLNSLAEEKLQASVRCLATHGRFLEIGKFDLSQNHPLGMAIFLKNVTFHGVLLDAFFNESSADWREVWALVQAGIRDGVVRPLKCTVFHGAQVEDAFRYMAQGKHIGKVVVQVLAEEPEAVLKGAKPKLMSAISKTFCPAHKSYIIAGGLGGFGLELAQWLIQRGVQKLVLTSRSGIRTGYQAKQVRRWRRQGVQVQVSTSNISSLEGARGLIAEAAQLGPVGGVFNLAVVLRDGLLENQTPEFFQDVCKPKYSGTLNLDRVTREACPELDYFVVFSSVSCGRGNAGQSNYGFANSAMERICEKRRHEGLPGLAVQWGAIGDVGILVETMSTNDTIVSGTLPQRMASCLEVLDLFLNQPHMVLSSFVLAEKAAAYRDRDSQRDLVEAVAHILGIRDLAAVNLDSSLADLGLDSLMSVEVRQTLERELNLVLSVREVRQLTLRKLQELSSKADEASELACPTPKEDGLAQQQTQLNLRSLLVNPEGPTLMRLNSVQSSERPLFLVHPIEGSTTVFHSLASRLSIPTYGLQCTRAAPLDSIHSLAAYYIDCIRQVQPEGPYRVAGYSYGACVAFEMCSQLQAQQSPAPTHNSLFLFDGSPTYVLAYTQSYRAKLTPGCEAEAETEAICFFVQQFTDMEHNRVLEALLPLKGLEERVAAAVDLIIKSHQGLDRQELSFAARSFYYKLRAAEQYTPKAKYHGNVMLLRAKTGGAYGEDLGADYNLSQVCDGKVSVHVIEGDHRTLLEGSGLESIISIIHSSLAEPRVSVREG
Starred values were filed as active, the others as inactive; . = no result shown.

SMILES | GRIN3A LBD mod | MPTP inh | pCIP destab | MIN6 prolif | FAS-TE inh
CCCCN(C(=O)CCC(=O)Nc1cc(C)on1)C(C(=O)NC(C)(C)C)c1ccccc1Cl (stereo not given) | 0.1 | -0.4 | -0.1 | -0.8 | 1.2
O=C(O)COc1ccc(NC(=O)c2ccc3c(c2)C(=O)N(Cc2ccccc2)C3=O)cc1 | 10.3* | -1.8 | 5.7 | -1.3 | -18.0
CCC(=O)NC1(Cc2ccc(O)cc2)CCCCC1 | -0.9 | 0.5 | -12.7 | -2.0 | -0.7
COc1ccc(/C=C2\SC(=O)N(CC(=O)Nc3ccccc3O)C2=O)cc1OC | 4.9 | -0.1 | -6.7 | 1.9 | -5.2
CCN1CCN(S(=O)(=O)c2ccc(Cl)c(C(=O)N(C)Cc3ccc(F)cc3)c2)CC1 | -1.8 | -1.3 | . | 2.6 | -4.4
COc1ccc(C(=O)Nc2ccc(NC(=O)c3cnccn3)cn2)cc1 | 14.1* | 0.2 | -1.1 | -1.7 | -5.7
CCOC(=O)CN(C(=O)COc1nc(-c2ccccc2)cc(C)c1C#N)c1ccc(C)cc1 | 0.2 | 4.2 | 3.8 | -4.1 | 48.6
CCCCNS(=O)(=O)c1ccc(NC(=O)C2CCCO2)cc1 (stereo not given) | 11.6* | -0.9 | -0.7 | -0.8 | -10.2
CC(=O)c1ccc(-c2cnc3c(NC=O)cc(-c4cnn(C)c4)cn23)cc1 | . | 1.1 | . | . | -1.9
Cc1noc(-c2ccccc2)c1NC(=O)Nc1ccc2nc([C@H]3C[C@H](O)[C@@H](CO)O3)[nH]c2c1 | . | -3.0 | . | . | 0.3
O=C(Nc1ccc2nc(-c3ccc(Br)o3)[nH]c2c1)c1cccs1 | 21.4* | 0.1 | -2.9 | -4.0 | 4.3
N#C/C(=C/c1ccc(N2CCCCC2)o1)C(=O)Nc1ccc(Cl)cc1 | 11.5* | 1.2 | -688.5 | -0.2 | -88.6
O=C(Cn1cnc2c(NCc3ccccc3)ncnc21)NCCCc1ccccc1 | 16.8* | -2.0 | . | . | -6.9
COc1ccc(C(C)(O)c2nc(-c3cccc(O)c3)cs2)cc1 (stereo not given) | . | 2.6 | . | . | 2.2
COc1ccc(/C=N/Nc2nc3ccccc3s2)cc1O | 12.5* | 0.1 | 6.4 | . | 8.8
COc1ccc(NC(=O)c2ccc(C(=O)Nc3ccc(OC)cc3OC)cc2)c(OC)c1 | 0.2 | -0.1 | 5.0 | 1.9 | -1.2
CC(=NNc1nc2ccccc2s1)c1ncccn1 | -1.4 | 1.4 | . | . | 5.6
CC(C)C(=O)Nc1ccc(C(=O)N/N=C/c2cc(Br)cc(Br)c2O)cc1 | 31.3* | 6.7 | -6.5 | -6.3 | 16.6
Nc1ccc(C(=O)OCC(=O)Nc2ccc3c(c2)OCO3)cc1[N+](=O)[O-] | -2.4 | 1.6 | -8.8 | 3.9 | -4.3
Cc1ccc(C(=Cc2ccc([N+](=O)[O-])cc2)C(=O)O)cc1 | . | 0.3 | . | . | -0.5
COc1cc2ccccc2cc1C(=O)N/N=C/c1ccc2c(c1)OCO2 | 11.5* | 0.1 | -3.2 | -2.0 | 14.8
O=C1NC[C@@H](CCCCN2CCN(CCc3ccccc3)C(=O)C2=O)N(Cc2ccccc2)C1=O | . | -1.1 | . | . | -9.5
CCOc1ccccc1N1CCN(C(=S)Nc2ccc(S(=O)(=O)Nc3ncccn3)cc2)CC1 | 10.2* | -1.2 | 7.8 | 3.5 | -4.4
CCOc1ccc(Br)cc1S(=O)(=O)Nc1ccc(C(=O)Nc2ccccc2OC)cc1 | 15.8* | -0.5 | -5.5 | 0.0 | 29.0
Cc1cccc(NC(=O)c2cc(-c3c(C)cc(C)cc3O)n[nH]2)c1 | -10.9 | 0.2 | 6.1 | -2.9 | -4.6
SMILES | GRIN3A LBD mod | MPTP inh | pCIP destab | MIN6 prolif | FAS-TE inh
COC(=O)c1ccc(NC(=O)C(=O)N2CCN(C(=S)Nc3ccc(C)cc3)CC2)cc1 | 11.1* | 0.5 | 5.1 | 1.0 | 1.4
O=[N+]([O-])c1ccc(N/N=C\c2cccnc2)nc1 | -0.7 | -2.6 | 0.0 | -0.2 | 6.6
Cc1ccc(S(=O)(=O)Nc2ccc(Nc3ccccc3)cc2)cc1 | 24.1* | 1.4 | -6.3 | -4.8 | 34.6
Cc1ccc(S(=O)(=O)Nn2c(O)c(C=C3N=c4ccccc4=N3)sc2=S)cc1 | 6.7 | 5.4 | 15.7 | -5.7 | -2.7
CCOc1ccccc1C(=O)NCC(=O)N(C)CC(=O)Nc1ccc(N2CCOCC2)cc1 | . | 0.8 | . | . | -6.4
CSc1nsc(/C=C/Nc2ccc(Cl)cc2)c1C#N | 2.3 | 2.2 | -30.6 | -4.5 | -3.2
Cc1nonc1NC(=O)CSc1nc(C2CCCCC2)nc2ccccc12 | -5.8 | 39.5 | -7.2 | -2.8 | 13.1
c1ccc(-c2cc3ccccc3[nH]2)cc1 | 0.6 | 4.3 | 6.5 | -1.7 | 18.3
N#C/C(=C\c1ccc(F)cc1)c1nc(-c2ccco2)cs1 | 23.6* | 3.4 | -86.2 | 2.8 | 41.8
COc1ccc2c(c1C)CCC(C)(C#N)C2=O (stereo not given) | 0.6 | 0.2 | . | . | -1.1
CCOC(=O)/C(=C\c1cn(C)c2ccccc12)[N+](=O)[O-] | 33.6* | -0.1 | -13.5 | 1.2 | -6.6
O=C(NCCc1c[nH]c2ccccc12)C(=O)c1c[nH]c2ccccc12 | 24.6* | 0.5 | -1.2 | -2.8 | 0.8
CN(C)S(=O)(=O)N1CCN(C(=O)c2cccc(Br)c2)CC1 | 10.5* | -1.2 | -10.0 | 2.3 | -5.9
CCN(C[C@H]1N[C@@](CC)(C(=O)OC)[C@H]2C(=O)N(C)C(=O)[C@@H]12)S(=O)(=O)c1ccc(C(C)(C)C)cc1 | 18.1* | 0.9 | . | 2.6 | -9.3
CC(C)n1c(=O)c2ccccc2n1S(C)(=O)=O | . | -2.2 | . | . | -9.0
Cc1ccc(NC(=O)CC2S/C(=N/N=C3/NC(=O)CS3)NC2=O)cc1 (stereo not given) | 0.7 | 0.6 | 0.2 | -1.5 | -5.4
O=S(=O)(c1ccc(NC(=S)NN=C(Cc2ccccc2)Cc2ccccc2)cc1)N1CCOCC1 | -5.8 | 0.6 | -8.2 | -1.7 | 21.1
CN(C)CC/C=C1/c2cc(F)ccc2Sc2ccc(Cl)cc21 | 2.4 | -3.0 | . | -3.8 | 4.3
CC12CCC(C(=O)NCc3ccc(Cl)cc3)(OC1=O)C2(C)C (stereo not given) | 11.2* | 2.5 | -3.9 | -0.1 | -0.7
CCN1CCN(CCC(=O)Nc2ccc(Br)cc2)CC1 | 10.3* | -2.4 | 2.7 | -0.5 | -2.6
CN1c2ccccc2C(O)=C(C(=S)Nc2ccc(Cl)cc2)S1(=O)=O | 27.8* | 34.3 | 2.9 | -3.7 | 1.6
CCN1C(=O)[C@H]2[C@@H](c3ccc(-c4ccc(F)cc4)cc3)N[C@@](CC(C)C)(C(=O)OC)[C@H]2C1=O | 2.3 | 0.4 | . | -7.6 | 29.0
CC1CCCN(S(=O)(=O)c2ccc(NC(=O)Cn3nnc(-c4ccccc4F)n3)cc2)C1 (stereo not given) | 11.6* | 45.1 | 3.5 | -4.5 | 30.6
Cc1ccc2[nH]c(-c3cccc(N)c3)cc2c1 | 30.6* | 1.6 | 13.5 | -4.7 | 4.8
CSc1ccc(Cn2c(C)c(C(=O)NCc3ccc4c(c3)OCCO4)sc2=O)cc1 | . | -0.9 | . | . | 17.5
SMILES | GRIN3A LBD mod | MPTP inh | pCIP destab | MIN6 prolif | FAS-TE inh
O=C(NCCc1c[nH]c2ccccc12)Nc1ccccc1 | 16.2* | 0.5 | -7.9 | -4.1 | -2.2
CCOc1cc(/C=N/NC(=O)c2nnn(-c3nonc3N)c2C)ccc1OCc1cccc(F)c1 | 26.0* | 0.0 | -3.0 | -4.6 | -3.9
CCOC(=O)c1cc(-c2ccccc2)nn1CC1CC(c2ccc(OC)cc2)=NO1 (stereo not given) | 12.9* | -0.3 | . | -3.6 | 24.3
Cc1ccc(NC(=O)CC2S/C(=N/N=C/C=C/c3ccccc3)NC2=O)cc1Cl (stereo not given) | 15.2* | -3.3 | 1.6 | 0.0 | 12.3
Oc1c(C=C2N=c3ccccc3=N2)sc(=S)n1-c1ccc2ccccc2c1 | 17.4* | 33.8 | -23.0 | -2.9 | -1.6
CN1/C(=C/C(=O)COC(=O)C2COc3ccccc3O2)C(C)(C)c2ccccc21 (stereo not given) | 1.8 | -2.1 | . | . | 17.4
CC(C)CCN1C(=O)c2ccccc2C1c1nnnn1-c1ccc2c(c1)OCCO2 (stereo not given) | . | 0.5 | . | . | -5.5
